Results: PubChem BioAssay (NCATS)
Several values for one entry are separate records, joined by “and”; a condition that tells them apart may be missing. Equal values may be shown once. Inconclusive results are not listed. Where a call stands in place of a potency, no number is given. A structure can be active in one record and inactive in another. Activity calls are given as the source filed them. Unless noted, calls come from the whole dose curve; as a rule, active = well fitted curve in the direction sought with a large enough effect; inconclusive = small, poorly fitted or top-dose-only effect, or another doubt; inactive = no such curve, though single readings can be large; an effect the other way counts as inactive or inconclusive.

Key:
[1] = test system: Es-2; assay: Primary qHTS to identify gynecologic anti-cancer compounds using libraries of approved drugs and bioactive compounds (AID 1345084); settings: Gynecologic cancer cell panel viability, ATPlite luminescence, 48 h; series mostly up to 57.5 µM; note: nearly all actives have a fitted effect of over 55% in size; note: potency is the fitted concentration of half-maximal effect
In short: (§1)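 Cells, 1,000 per well, plated 16 h, then exposed 48 h at 37 C to compounds. Viability by ATPlite luminescence after 15 min at room temperature.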

[2] = test system: Hek293T; assay: as above; settings: Gynecologic cancer cell panel viability, ATPlite luminescence, 48 h, control line for the selectivity index; series mostly up to 57.5 µM
In short: as §1

[3] = test system: JEG-3; assay: as above; settings: Gynecologic cancer cell panel viability, ATPlite luminescence, 48 h; series mostly up to 57.5 µM
In short: as §1

[4] = test system: OV90; assay: as above; settings: Gynecologic cancer cell panel viability, ATPlite luminescence, 48 h; series mostly up to 57.5 µM
In short: as §1

[5] = test system: PA-1; assay: as above; settings: Gynecologic cancer cell panel viability, ATPlite luminescence, 48 h; series mostly up to 57.5 µM
In short: as §1

[6] = test system: SKOV3; assay: as above; settings: Gynecologic cancer cell panel viability, ATPlite luminescence, 48 h; series mostly up to 57.5 µM
In short: as §1

[7] = test system: Tov-21-G; assay: as above; settings: Gynecologic cancer cell panel viability, ATPlite luminescence, 48 h; series mostly up to 57.5 µM
In short: as §1

[8] = test system: Tov112D; assay: as above; settings: Gynecologic cancer cell panel viability, ATPlite luminescence, 48 h; series mostly up to 57.5 µM
In short: as §1

[9] = Drug repurposing screens with cells derived from glioblastoma tumor samples (AID 1345199); settings: GBM patient neurospheres viability, ATP luminescence, 48 h; note: nearly all actives have a fitted effect of over 40% in size; note: potency is the fitted concentration of half-maximal effect
In short: (§2)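 Primary testing used CD133+ neurospheres from four GBM patients, seven concentrations, 48 h exposure and ATP-based viability; confirmation added three slower-growing patient lines.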

[10] = test system: astro; assay: as above; settings: viability, ATP luminescence, 48 h; series mostly up to 45.9 µM
In short: as §2

[11] = qHTS assay for small molecule activators of the human pregnane X receptor (PXR) signaling pathway (AID 720659; call rule not given here)
[12] = at 20 µM (top of the series), tumour line C
[13] = at 21.2 µM (top of the series), tumour line B
[14] = at 21.2 µM (top of the series), tumour line D
[15] = at 21.3 µM (top of the series), tumour line A
[16] = at 45.9 µM (top of the series), tumour line D
[17] = at 46.1 µM (top of the series), tumour line C
[18] = at 45.9 µM (top of the series), tumour line B
[19] = at 46 µM (top of the series), tumour line A

Row | Compound | Potency [1] | Potency [2] | Potency [3] | Potency [4] | Potency [5] | Potency [6] | Potency [7] | Potency [8] | activity, negative = cell killing [9, 12] | activity, negative = cell killing [9, 13] | activity, negative = cell killing [9, 14] | activity, negative = cell killing [9, 15] | Potency [10] | activity, negative = cell killing [9, 16] | activity, negative = cell killing [9, 17] | activity, negative = cell killing [9, 18] | activity, negative = cell killing [9, 19] | outcome [11]
1 | Cc1cccc(Nc2ccncc2S(=O)(=O)NC(=O)NC(C)C)c1 | inactive | inactive | inactive | inactive | inactive | inactive | inactive | inactive | -12.8% (inactive) | -1.96% (inactive) | -26% (inactive) | -11% (inactive) | – | – | – | – | – | –
2 | COc1cc2c(Nc3ccc(Br)cc3F)ncnc2cc1OCC1CCN(C)CC1 | inactive | inactive | inactive and 28.2 µM (active) | inactive | inactive | inactive and 12.6 µM (active) | inactive | inactive and 31.6 µM (active) | – | – | – | – | 14.1 µM (active) | – | – | – | – | –
3 | COc1ccc(C(=O)CC(=O)c2ccc(C(C)(C)C)cc2)cc1 | inactive | inactive | inactive | inactive | inactive | inactive | inactive | inactive | – | – | – | – | inactive | -26.5% (inactive) | 3.24% (inactive) | – | – | –
4 | Cc1noc(NS(=O)(=O)c2ccc(N)cc2)c1C | inactive | inactive | inactive | inactive | inactive | inactive | inactive | inactive | – | – | – | – | – | -24.3% (inactive) and -9.55% (inactive) | -22.2% (inactive) and -6.01% (inactive) | -5.33% (inactive) and -3.65% (inactive) | -16.5% (inactive) | inactive
5 | Cc1oc(=O)oc1CN1CCN(c2cc3c(cc2F)c(=O)c(C(=O)O)c2n3C(C)S2)CC1 (stereo not given) | inactive | inactive | inactive | inactive | inactive | – | inactive | inactive | – | – | – | – | inactive | 7.6% (inactive) | -0.513% (inactive) | -20.2% (inactive) | -22.8% (inactive) | –
6 | CC[C@H](C)C(=O)O[C@H]1C[C@@H](C)C=C2C=C[C@H](C)[C@H](CC[C@@H]3C[C@@H](O)CC(=O)O3)[C@H]21 | inactive | inactive | inactive | inactive | inactive | inactive | inactive | inactive | – | – | – | – | 0.447 µM (active) | – | – | – | – | –
7 | COCCCOc1cc(C[C@@H](C[C@H](N)[C@@H](O)C[C@H](C(=O)NCC(C)(C)C(N)=O)C(C)C)C(C)C)ccc1OC | inactive | inactive | inactive | inactive | inactive | inactive | inactive | inactive | – | – | – | – | inactive | 12.6% (inactive) | 3% (inactive) | 9.07% (inactive) | – | –
8 | CCn1cc(C(=O)O)c(=O)c2cc(F)c(N3CCNCC3)nc21 | inactive | inactive | inactive | inactive | inactive | inactive | inactive | inactive | -1.66% (inactive) | -1.31% (inactive) | -17.3% (inactive) | -3.28% (inactive) | inactive | – | – | – | – | –
9 | COc1ncnc(NS(=O)(=O)c2ccc(N)cc2)c1OC | inactive | inactive | inactive | inactive | inactive | inactive | inactive | inactive | – | – | – | – | inactive | -22.1% (inactive) | -21.2% (inactive) | -5.91% (inactive) | – | –
10 | CCOC(=O)[C@H](CCc1ccccc1)N[C@H]1CCc2ccccc2N(CC(=O)O)C1=O | inactive | inactive | inactive | inactive | inactive | – | inactive | inactive | – | – | – | – | – | – | – | – | – | –
11 | CC(C(=O)O)c1ccc2c(c1)CC(=O)c1ccccc1S2 (stereo not given) | inactive | inactive | inactive | inactive | inactive | inactive | inactive | inactive | – | – | – | – | inactive | -21.1% (inactive) | 5.54% (inactive) | -3.56% (inactive) | -9.77% (inactive) | –
12 | O=P(O)(O)C(O)(Cc1cccnc1)P(=O)(O)O | inactive | inactive | inactive | inactive | inactive | inactive | inactive | inactive | – | – | – | – | – | -7.26% (inactive) | 2.44% (inactive) | -9.54% (inactive) | – | –
13 | CNS(=O)(=O)Cc1ccc2[nH]cc(CCN(C)C)c2c1 | inactive | inactive | inactive | inactive | inactive | – | inactive | inactive | – | – | – | – | – | -2.5% (inactive) | 0.932% (inactive) | 2.54% (inactive) | -14% (inactive) | –
